SUMO Mot1 rescue – blocks SUMOylation pathway, rescuing yeast Mot1-301 growth | S. cerevisiae Mot1-301 growth rescue, ATP luminescence, 38.5C; percent above DMSO median, 100 means doubled | growth rescue, % at 18.8 µM | 1% of 320,000 active;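 active = every valid replicate shows activation above 250% relative to neutral control wells; inactive = the rest, any valid replicate at or below 250%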;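 note: OY570 slx delta 5 strain wells were the positive control but not used for scaling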
Calb FLC – affects C. albicans growth with fluconazole | growth inhibition, % (test concentration not listed) | AID 1979 | 0.57% of 300,000 active | C. albicans CaCi-2 (fluconazole-resistant clinical isolate) + fluconazole, Alamar Blue growth, 48 h;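 active = growth inhibition above about 58% in most replicates, limit read from the data, passing the limit was not always enough; inconclusive = exactly half the replicates above a set limit; inactive = most replicates below a set limit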;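 note: all wells also contain fluconazole at 8 µg/ml as a sub-toxic cotreatment; 0% = median of DMSO wells and 100% = median of geldanamycin control wells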
FAS TE block – inhibitors of human fatty acid synthase thioesterase domain | recombinant FAS-TE, OMFH fluorogenic substrate, fluorescence endpoint | inhibition, % at 15 µM | 0.67% of 360,000 active;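 active = compounds whose normalised, plate-corrected inhibition of enzyme fluorescence in the single-dose primary screen is 50% or more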;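 note: 0% = DMSO with enzyme and 100% = substrate without enzyme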
ATG4B inhibitor – blocks human ATG4B protease cleavage of LC3 substrate | ATG4B cleavage of LC3-PLA2, NBD-HPC fluorescence, 1 h | 0.51% of 340,000 active | AID 504462 | inhibition, % at 8.33 µM | Q9Y4P1; in the data active = inhibition above about 40%
NadD block – inhibitors of Staphylococcus aureus NadD; purified NadD enzyme, colorimetric absorbance read-out; inhibition, % at 20 µM; 0.78% of 360,000 active; in the data active = inhibition above about 26%
NadD conf – confirmation of Staphylococcus aureus NadD inhibitors. inhibition, % at 20 µM. 13% of 2,000 active. purified S. aureus NadD, colorimetric enzyme assay. shares compounds with NadD block; in the data active = inhibition mostly above about 42%, no sharp cut-off; inactive = mostly below about 42%
The depositor's hits bear a star; ? = inconclusive; . = not tested or not shown. Most compounds without a hit are left out; they make up all but 3.1% or so of the library.

SMILES	SUMO Mot1 rescue	Calb FLC	FAS TE block	ATG4B inhibitor	NadD block	NadD conf
CCOC(=O)N1CCN(C(=O)c2cnn3c(C(F)F)cc(-c4ccc(C)cc4)nc23)CC1	31	1	7	-4	-3	.
C(=C\c1ccccc1)/C=N/Nc1nc2ccccc2s1	88	-33	17	6	7	.
Cc1cccc(N2CCN(C(=O)c3ccc4c(c3)NC(=O)C(CSCc3cccc(F)c3)N4)CC2C)c1 (stereo not given)	-18	20	-19	-9	49*	70*
Clc1cccc(Cc2c(-c3cccc(Cl)c3)nc3ccc(Br)cn23)c1	.	.	21	.	16	.
CCN(C[C@H]1N[C@@](Cc2ccccc2)(C(=O)OC)[C@H]2C(=O)N(C)C(=O)[C@@H]12)C(=O)C1CCCCC1	.	.	-4	-2	-5	.
Cn1c2c(c(=O)c3ccccc31)CCC(C)(C)O2	326	5	-14	4	0	.
NC(=O)c1c(NC(=O)COC(=O)CSc2nnc(-c3ccc(Cl)cc3)o2)sc2c1CCC2	-1	1	12	-15	40*	8
COc1ccc(-n2c(=S)[nH]c3c(sc(=S)n3-c3ccccc3)c2=O)c(OC)c1	-11	-2	5	-1	30*	14
O=C(c1ccc(-c2nnc(Nc3cccc(Cl)c3)c3ccccc23)cc1)N1C[C@H]2C[C@H](C1)c1cccc(=O)n1C2	-9	4	8	-8	28*	-3
COc1cccc(NC(=O)c2ccc(NC(=O)C3CC(=O)OC34CCCCC4)cc2)c1 (stereo not given)	5	-23	4	-10	-2	.
CC(C)c1ccc(N2C(=NC(=O)C3CC3)SC3CS(=O)(=O)CC32)cc1 (stereo not given)	-3	-8	-6	2	-5	.
Oc1ccc(C[C@H]2CNC(=S)N2CC2CCCN2C[C@H](Cc2ccc(O)cc2)N2C[C@H](Cc3ccccc3)N(CC3CCCCC3)C2=S)cc1 (stereo not given in full)	.	.	-104	-2	51*	55*
COc1ccc(OC[C@@H](O)CNC(=O)c2cccc3c2C(=O)c2ccc(-c4ccc(F)cc4OCc4ccccc4)cc2S3(=O)=O)cc1	-24	.	10	-7	35*	25
O=C(N/N=C/c1ccc([N+](=O)[O-])s1)c1ccccc1	.	17	0	-5	2	.
C1CCC(c2nn3c(-c4n[nH]c5c4CCC5)nnc3s2)CC1	6	-7	-4	-6	0	.
COc1ccc(-c2noc(CSc3nc4ccccc4c(=O)n3-c3ccccc3)n2)cc1	9	-1	34	2	-7	.
CCOc1ccc(N2C(=O)/C(=C\c3ccc(OC)c(O)c3)S(=O)(=O)C2c2cccc([N+](=O)[O-])c2)cc1 (stereo not given)	13	35	-2	8	34*	8
Nc1nonc1-n1nnc(C(=O)N/N=C/c2ccc(OCc3ccccc3)cc2)c1CNc1ccccc1	2	12	-2	2	39*	1
COc1cccc(C2c3c(-c4cc(Cl)c(C)cc4O)n[nH]c3C(=O)N2Cc2cccnc2)c1 (stereo not given)	4	17	-101	-9	47*	43*
Oc1ccc(C[C@@H](CN2CCCC2CN2C(=S)NC[C@@H]2Cc2ccccc2)N2C[C@H](Cc3ccccc3)N(CC3CCCCCC3)C2=S)cc1 (stereo not given in full)	.	.	-94	.	46*	-4
CCCCCCCC(=O)NNC(=O)c1ccc([N+](=O)[O-])cc1	-10	-12	26	-4	4	.
COc1ccc(NCC(=O)N/N=C2\CCc3ccccc32)cc1	.	5	1	2	30*	7
CN(CC(=O)Nc1ccc(F)cc1[N+](=O)[O-])C1CCS(=O)(=O)C1 (stereo not given)	4	.	-13	-6	-2	.
CC(C)(C)c1ccc(-n2nc(C(N)=O)c(O)cc2=O)cc1	220	-12	-5	-4	2	.
O=c1[nH]c(C2CCN(S(=O)(=O)Cc3ccccc3)CC2)nc2c1nnn2Cc1ccccc1	-10	5	6	-5	0	.
SMILES	SUMO Mot1 rescue	Calb FLC	FAS TE block	ATG4B inhibitor	NadD block	NadD conf
Cc1cc2cc(C(c3nnnn3Cc3ccco3)N3CCc4ccccc43)c(=O)[nH]c2cc1C (stereo not given)	-16	0	8	7	32*	26
C=CCC[C@@H](CCCCC)OC(=O)/C=C/[C@H](O)[C@@H](O)C[C@@H](O)CC=C	.	.	-5	.	-5	.
Cc1ccc(Cl)cc1N1CCN(S(=O)(=O)c2ccc3c(c2)CC(=O)N3C)CC1	-23	38	31	-8	29*	10
N#C/C(=C\c1ccc(Oc2ccc(C(F)(F)F)cc2[N+](=O)[O-])cc1)c1nc2ccccc2[nH]1	9	2	19	-10	40*	11
COc1c(Cl)cc(Cl)cc1C(=O)Nc1ccc(CN2CCCCC2)cc1	150	1	-4	8	-7	.
CC(C)Nc1nc(NCCN2CCCC2)c2sc(-c3ccccc3)cc2n1	.	.	-11	.	34*	-21
